# High-throughput results: PubChem BioAssay, National Center for Advancing Translational Sciences (NCATS)
# Shown are actives, neighbours in structure and some others; about 11% of the full set was active somewhere.
# HCV inh: blocks hepatitis C virus | Potency, µM (series often up to 41.8 µM), for the others: top-dose activity change, negative = inhibition, hits mostly inhibitors | AID 651820 | Huh7.5.1 HCVcc-Cre infection, luciferase reporter, 44 h | 340,000 tested, 3.4% active
#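 Cells (1,000/well) were plated 4 h before compound, then infected with HCVcc-Cre virus (~0.5 moi). After 44 h further culture, infection was read as luciferase luminescence following a 15 min substrate incubation at room temperature.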
# Pf growth 48h: inhibits P. falciparum growth in the first generation, 48 h | P. falciparum luciferase growth in erythrocytes, 48 h | Potency, µM (series often up to 28.7 µM), inactives show at the top dose activity change, negative = inhibition, actives largely listed as inhibitors | 310,000 tested, 5.9% active | AID 504832
#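 Luminescence readout; reporter = integrated firefly luciferase in P. falciparum. RBC culture at 2% hematocrit, 0.1% parasitemia final, 37 C/5% CO2; decreased signal taken as growth inhibition.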
# Pf growth 96h: P. falciparum growth inhibition at 96 hours; P. falciparum luciferase reporter growth, 96 h; Potency, µM (highest dose often 28.7 µM), for the others: at the top dose activity change, negative = inhibition, hits mostly inhibitors; 320,000 tested, 6.9% active; AID 504834
#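 Infected RBCs, 2% Hct / 0.05% parasitemia final; luciferase-reporter P. falciparum; cpd 96 h, 37 C, 5% CO2; luciferase detection reagent; luminescence.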
# AMA1 RON2 block: AMA1-RON2 (P. falciparum) interaction inhibition; AlphaScreen AMA1-biotinylated RON2 peptide binding; Potency, µM (titrated, usually from 58.2 µM), inactives show top-dose activity change, negative = inhibition, actives largely listed as inhibitors; 360,000 tested, 0.2% active; AID 720542;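 also: 0% = vehicle wells and -100% = peptide control; nearly all actives have a fitted effect of over 45% in size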
#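 AMA1 (3D7) with his tag at 25 nM final met compounds first, then biotinylated RON2 peptide at 25 nM; detection used donor plus acceptor beads, 10 µg/mL apiece, read by AlphaScreen after 30 min at room temperature.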
# * marks the source's active call; other numbers are inactive results; i = inactive; ? = inconclusive; . = no result given; [ ] = remark or other dose. Calls follow the shape of the dose curve; as a rule, active = well fitted curve in the direction sought with a large enough effect; inconclusive = small, poorly fitted or top-dose-only effect, or another doubt; inactive = no such curve, though single readings can be large; an effect the other way counts as inactive or inconclusive. Unless noted, % is scaled to controls: 0 for no effect and ±100 for the full control effect; potency is read from the fitted curve at half-maximal effect.
SMILES,HCV inh,Pf growth 48h,Pf growth 96h,AMA1 RON2 block
Cc1ccc(COC(=O)CN2C(=O)NC3(CCCCC3C)C2=O)cc1 (stereo not given),0%,-31%,?,5%
Clc1ccc(C(OCCN2CCCCC2)c2ccccc2)cc1 (stereo not given),?,?,?,-17%
O=C(COC(=O)CNC(=O)c1cccc([N+](=O)[O-])c1)NCc1ccco1,31%,5%,50%,4%
CN1CCN(c2ccccc2NC(=O)c2cc3ccccc3o2)CC1,-16%,?,4.7µM*,-1%
CN1CCc2c(sc(/N=C/c3c[nH]c4ccccc34)c2C(N)=O)C1,-7%,4.1µM*,3.7µM*,3%
CS(=O)(=O)N1CCc2cc(C(=O)Nc3ccc(COCC(F)(F)F)cc3)ccc21,11µM*,?,?,-2%
O=C(O)Cn1nc(-c2ccc(Cl)cc2)ccc1=O,11%,3%[0.00184 µM],13µM*,-5%
CC1CCCN(C(=O)COc2ccc(Nc3ccccc3)cc2)C1 (stereo not given),-5%,3%,0%,-4%
O=C(Nc1ccccc1)c1ccccc1C(=O)N1CCCCC1,6%,7%,35%,0%
Cc1c(C(=O)N2CCc3ccccc3C2)oc2ccccc12,?,44%,2%,0%
CCc1nnc(NC(=O)CSc2nnc3nc(C)cc(C)n23)s1,16%,-10%,2.1µM*,45%
O=C(N/C=N/O)C1=NOC(CNc2ncc(C(F)(F)F)cc2Cl)C1 (stereo not given),3%,.,-2%,4%
COc1ccc(OC)c(N2Cc3ccccc3C2=N)c1,9%,6%,5.9µM*,-6%
COc1cc(NC(=O)C2CCN(S(=O)(=O)c3ccc(N4CCCC4=O)cc3)CC2)cc(OC)c1,-9%,-27%,9.3µM*,-10%
CCNC(=O)C(=O)N/N=C/c1cc([N+](=O)[O-])ccc1O,11%,?,10µM*,-14%
CCOC(=O)CC(=O)CSc1ccc2nnc(-c3ccc(F)cc3)n2n1,10%,?,.,3%
CS(=O)(=O)N1CCc2cc(C(=O)Nc3ccc(O)cc3)ccc21,-13%,-7%,?,-1%
S=c1[nH]ncn2c1cc1oc3ccccc3c12,1%,34%,0%,31%
Cc1cc(OCC(=O)Nc2cc(C)nn2-c2ccccn2)c2c3c(c(=O)oc2c1)CCC3,.,6%,147%,.
COc1ccc(-c2cc(C(F)(F)F)n3nc(C(=O)N(C)Cc4ccccc4)cc3n2)cc1OC,10µM*,6.6µM*,-35%[5.75 µM],24%
CCOC(=O)c1sc2nc3c(SCCC#N)cc(C(=O)c4cc(F)ccc4O)cn3c(=O)c2c1C,-12%,0.83µM*,0.83µM*,-2%
O=C(Nc1ccc(S(=O)(=O)Nc2cnc3ccccc3n2)cc1)c1ccc(Cl)c([N+](=O)[O-])c1,4%,-9%,?,-13%
COCCCNC(=O)C1CCC(=O)N1Cc1ccccc1Cl (stereo not given),1%,24%,12µM*,4%
CCCN1CCC(=O)N([C@H](CSc2ccccc2)Cc2ccccc2)CC1,-10%,?,?,0%
Oc1ccc(Br)cc1CN1CCN(c2ccccc2)CC1,8%,1.7µM*,63%,-9%
SMILES,HCV inh,Pf growth 48h,Pf growth 96h,AMA1 RON2 block
C[C@@]12C(=O)Nc3ccc(Cl)cc3C(=O)N1[C@H]1c3cc(Cl)ccc3OC[C@@H]1[C@@H]2c1ccccc1,-11%,.,.,-18%
COCC(=O)Nc1cc(C)cn(Cc2ccccc2Cl)c1=O,-8%,0%,0.083µM*,-1%
CC(C)C(=O)Nc1c(-c2ccccc2)c(=O)c2ccccc2n1C,9%,45%,18%,3%
COc1cc(/C=C/C(=O)OCC(=O)NCCN2C(=O)CSC2=O)ccc1OCC#N,19%,?,10µM*,7%
COc1ccc(S(=O)(=O)N(Cc2ccco2)Cc2cc3ccccc3[nH]c2=O)cc1,14µM*,2%,?,-5%
COc1cc(-c2cc(-c3ccc(F)cc3)nc(N)c2C#N)ccc1O,?,?,32%,6%
Cc1ccc(C)c(S(=O)(=O)/N=C2\C=C(NS(=O)(=O)c3ccccc3)C(=O)c3ccccc32)c1,4%,?,?,-22%
COc1ccc(OC)c(NC(=O)CCOc2cccc(C)c2)c1,11µM*,-8%,1%,-16%
Cn1c(=O)c2c(nc(N3CCc4ccccc4C3)n2Cc2ccccc2F)n(C)c1=O,?,13µM*,-22%,12%
FC(F)(F)c1cccc(C2NCc3ccccc3-n3cccc32)c1 (stereo not given),2%,-21%,4.7µM*,3%
Cc1cccc(C(C)C)c1-n1nnnc1-c1ccccc1,19%,10µM*,-7%[5.75 µM],12%
FC(F)(F)c1cc(-c2ccc3c(c2)OCO3)nc(NCc2ccco2)n1,6.3µM*,17%,3%,6%
CSc1ccccc1NC(=O)CSc1nnnn1-c1ccccc1SC,?,-4%,.,8%
Cc1cc([N+](=O)[O-])cc2c1NC(=O)C2(O)N1CCCC(C)C1 (stereo not given),-9%,-10%,177%,-6%
Clc1ccc([C@@H](OCCN2CCCCC2)c2ccccc2)cc1,.,?,3.2µM*,.
C[C@]12CC[C@@H]3c4ccc(O)cc4[C@@H](O)C[C@H]3[C@@H]1CC[C@@H]2O,-5%[8.37 µM],13%,-23%,.
COc1ccc(C2CC3(CC(C)(C)NC(SC)=N3)Oc3cc(O)cc(C)c32)cc1 (stereo not given),13µM*,?,0%,-10%
O=c1c(-c2ccc(Cl)cc2)coc2c(CN3CCCCC3)c(O)ccc12,11%,2.9µM*,-26%,3%
CC(=O)C(C(c1ccccc1)N1CCCc2ccccc21)N1CCOCC1 (stereo not given),7%,.,.,-10%
Cc1ccc([N+](=O)[O-])cc1S(=O)(=O)n1ccnc1C,-3%,5.2µM*,2%,7%
COc1ccccc1C(=O)NCCSCc1ccccc1Cl,?,7.4µM*,2.9µM*,-19%
Cc1ccc(C[C@H](C(=O)O)N2C(=O)c3ccc(C(=O)O)cc3C2=O)cc1,.,9%,11%,.
O=C(CN1C(=O)N/C(=C\c2ccccc2OCc2ccc(C(=O)O)cc2)C1=O)Nc1ccc(F)cc1,25%,8%,5.2µM*,3%
Cn1ccnc1SCC(=O)Nc1cccc(S(=O)(=O)N2CCCCC2)c1,21%,?,-31%[5.75 µM],-9%
COCCNC(=S)N1CCc2cc(OC)c(OC)cc2C1COc1ccc(C(C)C)cc1 (stereo not given),?,12µM*,8.3µM*,?
